Screens (PubChem)
In the library only some 9.2% were active in any assay of this set; here they are far more common.
ELG1 genotox: inducers of genotoxicity in HEK293T ELG1-luciferase cells. HEK293T ELG1-luciferase reporter, luminescence, 16 h. Potency, µM (titrated, usually from 46 µM), actives largely listed as activators. 330,000 compounds, 1.3% hits. AID 504466; further: nearly all actives have a fitted effect of over 60% in size
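Screening used a luciferase reporter fused to human ELG1 in HEK293T cells. Luminescence was read on a CCD plate imager after 16 hr exposure and 30 min ONE-Glo incubation.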
Rab9 prom act: Rab9 promoter activation; 320,000 compounds, 2.8% hits; AID 485297; Potency, µM (doses to about 9.22 µM), actives largely listed as activators; Huh7 Rab9 promoter-luciferase reporter, luminescence, 24 h; further: nearly all actives have a fitted effect of over 60% in size
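Luciferase signal after 10 min detection reagent at ambient indicates Rab9 promoter upregulation; stably transfected Huh7 cells were treated 24 h with compound in DMSO at 37 °C, 5% CO2.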
ELG1 repair inh: ELG1-dependent DNA repair inhibition; HEK293T ELG1-luciferase reporter, luminescence, 16 h; DNA damage induced by 5-fluorouridine; Potency, µM (series often up to 46.1 µM), usual class: inhibitors; 330,000 compounds, 2.3% hits; AID 504467; further: nearly all actives have a fitted effect of over 55% in size
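Reporter activity after DNA damage by 5-fluorouridine is monitored. Compound-treated cells incubate 16 hr at 37 °C, then ONE-Glo is added for 30 min before luminescence reading.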
SMN2 splice up: SMN2 splice variant enhancement; AID 1458; 210,000 compounds, 2.8% hits; Potency, µM (series often up to 46.1 µM), actives largely listed as activators; HEK293 SMN2-luciferase splicing reporter, luminescence, 30-36 h; further: nearly all actives have a fitted effect of over 55% in size
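HEK293 cells carry an SMN2 minigene-luciferase reporter in which exon 7 inclusion puts luciferase in frame. Cells were seeded at 2000 cells/well, attached for 10-12 hours, then exposed to compounds for 30-36 hours at 37C before ONE-Glo luminescence.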
FLuc modulator: inhibits or activates purified firefly luciferase, miR-21 counter-screen. P08659. purified FLuc, Km substrates, luminescence inhibition. Potency, µM (series often up to 57.5 µM), usual class: inhibitors. 360,000 compounds, 6.9% hits. AID 588342; further: nearly all actives have a fitted effect of over 55% in size
Target sequence (P08659 whole entry, looked up): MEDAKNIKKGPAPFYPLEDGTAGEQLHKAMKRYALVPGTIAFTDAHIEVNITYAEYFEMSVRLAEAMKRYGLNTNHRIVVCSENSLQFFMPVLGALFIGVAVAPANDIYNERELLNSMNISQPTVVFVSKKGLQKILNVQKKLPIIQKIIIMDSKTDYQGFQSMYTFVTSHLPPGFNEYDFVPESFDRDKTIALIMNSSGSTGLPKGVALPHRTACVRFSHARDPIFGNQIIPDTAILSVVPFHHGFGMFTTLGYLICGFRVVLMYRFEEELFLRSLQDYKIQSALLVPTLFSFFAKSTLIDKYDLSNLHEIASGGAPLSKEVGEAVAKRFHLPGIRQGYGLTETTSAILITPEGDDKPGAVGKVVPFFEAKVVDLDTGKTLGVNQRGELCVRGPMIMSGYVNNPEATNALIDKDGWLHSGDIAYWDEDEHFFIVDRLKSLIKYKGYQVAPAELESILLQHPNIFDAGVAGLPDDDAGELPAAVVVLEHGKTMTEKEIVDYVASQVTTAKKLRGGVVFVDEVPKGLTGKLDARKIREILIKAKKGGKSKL
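Purified P. pyralis luciferase (10nM final) with 10uM D-luciferin and 10uM ATP (Km levels) in 50mM Tris acetate pH 7.5, 10mM Mg acetate, 0.01% Tween-20, 0.05% BSA; qHTS 6-point titration, ~60 µM downward; luminescence read.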
NPC1 promoter act: activators of NPC1 promoter; Huh7 NPC1 promoter luciferase reporter, 24 h; Potency, µM (highest dose often 9.22 µM), usual class: activators; 320,000 compounds, 2.4% hits; further: nearly all actives have a fitted effect of over 60% in size
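Luminescence from an NPC1 promoter-driven luciferase reporter in stably transfected Huh7 cells was measured after 24 h compound treatment at 37 °C, followed by 10 min ambient incubation with luciferase detection reagent.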
Hits are given with their value; i = inactive; ? = inconclusive; nt = not tested or not shown. The call rests on the fitted dose curve; in most records, active means well fitted curve in the direction sought with a large enough effect; inconclusive means small, poorly fitted or top-dose-only effect, or another doubt; inactive means no such curve, though single readings can be large; an effect the other way counts as inactive or inconclusive.

SMILES	ELG1 genotox	Rab9 prom act	ELG1 repair inh	SMN2 splice up	FLuc modulator	NPC1 promoter act
Cc1ncc(CO)c(/C=N/N=C/c2ccccc2O)c1O	?	i	?	i	2.4µM	i
Cc1ccc(NC(=O)Nc2cccs2)nc1	?	2.24µM	?	?	21.3µM	3.98µM
Cc1cc(C(=O)N/N=C/c2cccc([N+](=O)[O-])c2)c2ccccc2n1	i	i	i	i	i	i
CCCn1c(SCC(=O)Nc2ccc3c(c2)OCCO3)n[nH]c1=O	i	i	?	nt	i	i
O=C(c1cccc(F)c1)N1CCC2(CCCN(C(c3ccccc3)c3ccccc3)C2)CC1	nt	nt	nt	i	nt	nt
CN1CCc2c(OCc3ccc(F)cc3)cccc2C1=O	i	i	i	i	i	i
CCOC(=O)Cn1c(=O)c(-c2cc(Br)ccc2N)nc2ccccc21	i	i	i	nt	i	i
Cc1c(CN2CCN(CC(C)C)C(CCO)C2)[nH]c2ccc(Cl)cc12 (stereo not given)	i	i	i	nt	i	i
O=C(c1ccc(CSc2nc3ccncc3[nH]2)cc1)N1CCN(c2cccc(Cl)c2)CC1	i	i	26µM	i	i	i
CC(=O)Nc1ccc(NC(=O)c2nc(S(=O)(=O)Cc3cccc(C)c3)ncc2Cl)cc1	i	i	?	nt	i	i
Cc1cccc(NC2=C/C(=N/S(=O)(=O)c3cccs3)c3ccccc3C2=O)c1	i	i	4.1µM	i	i	i
O=C(Nc1ccccc1)C1CC(=O)N(Cc2ccccc2)C1 (stereo not given)	i	i	i	nt	i	i
CCN(CC)CCN1C(=O)c2ccccc2NC1c1ccc(F)cc1 (stereo not given)	i	i	i	i	i	i
Cc1oc2cc3oc(=O)c(CC(=O)O)c(C)c3cc2c1-c1ccccc1	i	i	i	nt	i	i
O=C(COc1ccc(Cl)cc1Cl)NCc1ccco1	?	?	?	i	24µM	i
CN(C)c1ccc(/C=N/NC(=O)c2nonc2N)cc1[N+](=O)[O-]	i	i	i	nt	12µM	i
C=C(C)COc1ccc(-c2nc(N)ncc2Oc2ccc(OC)cc2)c(O)c1	i	i	i	i	i	i
CCCCCC(=O)Nc1ccc(N2CCN(CC)CC2)c(Cl)c1	18µM	i	?	?	?	?
COc1cccc(C=Nc2ccc3c(c2)OCCO3)c1O	?	i	?	i	19µM	i
COc1ccc(/C=N/Nc2nc(N3CCCC3)nc(N3CCCC3)n2)c(OC)c1OC	i	i	?	i	i	i
Cc1ccc(NC(=O)c2c(NC(=O)C(F)(F)F)sc3c2CCCCC3)cc1	nt	nt	nt	i	10.7µM	nt
Cc1cccc(NC(=O)c2sc3nc(-c4ccc(F)cc4)cn3c2C)n1	i	i	i	i	i	i
Cn1ccnc1SCc1cn2ccccc2n1	?	3.2µM	?	?	17µM	3.2µM
CCC(=O)NC(=S)Nc1ccc(NC(=O)c2ccc([N+](=O)[O-])cc2Cl)cc1	i	i	5.8µM	i	i	i
C[C@@H](C1[C@@H](O)CC2C3C=CC4C[C@@H](O)CC[C@]4(C)[C@H]3CC[C@@]21C)[C@@H]1CCCCN1 (stereo not given in full)	nt	nt	nt	i	nt	nt
SMILES	ELG1 genotox	Rab9 prom act	ELG1 repair inh	SMN2 splice up	FLuc modulator	NPC1 promoter act
CCOc1ccccc1-c1noc(CSc2nnc(-c3ccncc3)n2-c2ccc(F)cc2)n1	nt	nt	nt	i	i	nt
Cc1ccc(-n2ncc(C(=O)NC3CCCC3)c2C2CCN(C(=O)OC(C)(C)C)CC2)c(C)c1	nt	nt	nt	nt	i	nt
C[C@@]12CCC3[C@@](CCC4[C@@]3(C)CCC[C@@]4(C)C(=O)N3CCOCC3)(CC1=O)C2 (stereo not given in full)	i	nt	?	nt	nt	nt
C=CCn1c(SCc2nc3cc(C(=O)OC)ccc3c(=O)[nH]2)nc2sc(CC)cc2c1=O	i	i	8.2µM	i	i	i
COc1ccc(OC)c(NC(=O)CSc2nnnn2-c2ccc3c(c2)OCO3)c1	i	i	i	35.5µM	i	i
Cc1ccccc1CN1C(=O)C(O)(CC(=O)c2ccccc2)c2cc(Cl)ccc21 (stereo not given)	nt	nt	nt	nt	i	nt
CC(=O)Nc1ccc(NC(=O)c2cc(-c3ccc4c(c3)OCCO4)on2)cc1	nt	nt	nt	nt	0.34µM	nt
CCc1nc(NC(C)(C)C)c2cnn(-c3ccccc3)c2n1	?	?	?	nt	19µM	?
COc1ccc(/C=C/C(=O)NCCc2nc3ccccc3[nH]2)cc1	i	i	?	nt	?	i
O=C(NC1CCN(C(=O)N2c3ccccc3Sc3ccccc32)CC1)c1ccccc1Cl	i	i	i	i	i	i
COCCCNC(=O)Cc1c(C)c2c(cc(C)c3c(C(C)(C)C)coc32)oc1=O	i	i	i	nt	11µM	i
COc1ccc(/C=C/C(=O)Nc2nonc2NC(C)=O)cc1	i	i	?	i	24µM	i
Cc1nn(-c2ccccc2)c2c1C(c1ccc([N+](=O)[O-])cc1)C(C#N)=C(N)O2 (stereo not given)	i	i	i	nt	i	i
CCCc1ccc(OCC(=O)Nc2cc(S(=O)(=O)CC)ccc2O)cc1	i	i	i	nt	27µM	i
CCCCCCCN1C(Nc2ccccc2)=NC[C@@H]1CC(C)C	i	i	i	nt	i	i
CCc1ccc(-c2nn(CC(=O)NCc3ccccc3)c3c2cnc2ccc(C)cc23)cc1	nt	nt	nt	nt	i	nt
Cn1c(N2CCOCC2)c(/C=N/OC(=O)c2ccc(F)cc2)c2ccccc21	i	i	?	i	9.5µM	i
CSc1ncccc1C(=O)OCC(=O)NC(C)(C)C	i	i	i	i	i	i
O=c1c2c(nc3c(-c4ccccc4)c[nH]n13)CCC2	i	i	i	i	?	i
COc1ccc(S(=O)(=O)Nc2ccc3c(c2)C(=O)N([C@H](C)CO)C[C@H](C)[C@@H](CN(C)S(C)(=O)=O)O3)cc1	i	nt	?	nt	nt	nt
COc1ccccc1CNC(=O)c1cnc(N2CCCC2)nc1C	nt	nt	nt	nt	i	nt
CCOC(=O)Nc1nnc(/C=C/c2ccc(OC)cc2)s1	i	i	?	i	13µM	i
CC(=O)COc1ccc2c(C)c(-c3ccccc3)c(=O)oc2c1	i	3.16µM	?	i	16.9µM	?
Cc1ccnc(NC(=O)c2cccc(S(=O)(=O)N3CCCc4ccccc43)c2)c1	7.3µM	i	?	nt	4.8µM	i
Cn1c2ccccc2c(=O)c2cc(C#Cc3ccsc3)ccc21	i	2.8µM	?	nt	2.4µM	?
SMILES	ELG1 genotox	Rab9 prom act	ELG1 repair inh	SMN2 splice up	FLuc modulator	NPC1 promoter act
N#C/C(=C(/O)c1cc2ccccc2o1)c1nc2ccccc2s1	i	?	i	nt	6.75µM	3.16µM
c1ccc(-c2cc(-c3nn4c(-c5ccco5)nnc4s3)c3ccccc3n2)cc1	i	i	21µM	i	i	i
CC(=O)/C(C#N)=C1\NC(=O)C(Cc2ccc(C)c(C)c2)S1 (stereo not given)	i	i	?	?	21µM	i
O=C(O)COc1ccccc1/C=N/NC(=O)c1cc2ccccc2cc1O	i	i	?	nt	7.6µM	i
C#Cc1ccc([C@@H]2C=C(C(=O)N3CCOCC3)O[C@H](OCCCCO)C2)cc1	i	i	i	nt	i	i
Cc1ccc(O)c(-c2cc3ccccc3[nH]2)c1	i	i	?	i	27µM	i
NC(=O)c1cc(-c2ccccc2)sc1NC(=O)CN1CCCCC1	i	i	?	i	19µM	i
CN1CCN(C(=O)c2c(NC(=O)c3ccco3)sc3c2CCC(C(C)(C)C)C3)CC1 (stereo not given)	i	i	i	i	i	i
CCOC(=O)N1CCC(N2C(=O)c3ccccc3C2Nc2ccc3c(c2)OCCO3)CC1 (stereo not given)	?	i	?	i	21µM	i
COc1ccc(-n2nnc3c(SCC(=O)Nc4ccc5c(c4)OCCO5)ncnc32)cc1	i	i	i	i	7.6µM	i
Cn1cccc1C(=O)NCC1COc2ccccc2O1 (stereo not given)	i	3.16µM	?	nt	i	?
